# Where a name gives a salt, the structure may show the parent alone. ± gives the standard deviation of the averaged measurements.
# Columns and labels:
# [1] = system: Saccharomyces cerevisiae BY4741 SeMeCo community; test: mean cell size (pixel area) (pixels); higher = larger cells; conditions: 10 µM; 24 h; SM minimal medium
# Method in brief: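 Mean cell pixel area per well was measured in a four-plasmid fluorescent community of Saccharomyces cerevisiae BY4741, where every plasmid complements one auxotrophy and carries a fluorescent marker. Cells from an overnight preculture at OD600 = 1.0 were diluted to OD600 = 0.3 and dispensed at 70 µl into 384-well plates acoustically predosed with drug to a final 10 µM in SM medium. Incubation lasted 24 h, followed by paraformaldehyde fixation, automated confocal imaging and analysis in Harmony. Reported figures are averaged over 3 replicates. Same SeMeCo high-content imaging drug screen: Selleck FDA-approved drugs at 10 µM, 24 h in SM medium, 384-well plates, 3 replicates.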
# [2] = system: Saccharomyces cerevisiae BY4741 SeMeCo community; test: z-score of prototroph abundance vs DMSO median; higher = larger share of this subpopulation than in DMSO controls; conditions: 10 µM; 24 h; SM minimal medium; subpopulation (auxotrophy): Prototroph
# Method in brief: (§1)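 Four plasmids, each restoring a single auxotrophy and encoding a distinct fluorescent protein, were carried by a Saccharomyces cerevisiae BY4741 community. After overnight growth to OD600 1.0 and dilution to 0.3, 70 µl per well was grown for 24 h in minimal SM medium on 384-well plates acoustically predosed with library drugs at 10 µM final. Following paraformaldehyde fixation, automated confocal microscopy was used, with single-auxotroph fluorescent strains defining thresholds and autofluorescence correction. Subpopulation abundance was then scored as a z-score against the vehicle-well median.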
# [3] = system: Saccharomyces cerevisiae BY4741 SeMeCo community; test: z-score of subpopulation abundance vs DMSO median, subpopulation auxotrophic for M; higher = larger share of this subpopulation than in DMSO controls; conditions: 10 µM; 24 h; SM minimal medium; subpopulation (auxotrophy): M
# Method in brief: as §1
# [4] = system: Saccharomyces cerevisiae BY4741 SeMeCo community; test: z-score of subpopulation abundance vs DMSO median, subpopulation auxotrophic for L; higher = larger share of this subpopulation than in DMSO controls; conditions: 10 µM; 24 h; SM minimal medium; subpopulation (auxotrophy): L
# Method in brief: as §1
# [5] = system: Saccharomyces cerevisiae BY4741 SeMeCo community; test: z-score of subpopulation abundance vs DMSO median, subpopulation auxotrophic for U; higher = larger share of this subpopulation than in DMSO controls; conditions: 10 µM; 24 h; SM minimal medium; subpopulation (auxotrophy): U
# Method in brief: as §1
# [6] = system: Saccharomyces cerevisiae BY4741 SeMeCo community; test: z-score of subpopulation abundance vs DMSO median, subpopulation auxotrophic for LU; higher = larger share of this subpopulation than in DMSO controls; conditions: 10 µM; 24 h; SM minimal medium; subpopulation (auxotrophy): LU
# Method in brief: as §1
# [7] = system: Saccharomyces cerevisiae BY4741 SeMeCo community; test: z-score of subpopulation abundance vs DMSO median, subpopulation auxotrophic for HM; higher = larger share of this subpopulation than in DMSO controls; conditions: 10 µM; 24 h; SM minimal medium; subpopulation (auxotrophy): HM
# Method in brief: as §1
# [8] = system: Saccharomyces cerevisiae BY4741 SeMeCo community; test: z-score of subpopulation abundance vs DMSO median, subpopulation auxotrophic for HU; higher = larger share of this subpopulation than in DMSO controls; conditions: 10 µM; 24 h; SM minimal medium; subpopulation (auxotrophy): HU
# Method in brief: as §1
# [9] = system: Saccharomyces cerevisiae BY4741 SeMeCo community; test: z-score of subpopulation abundance vs DMSO median, subpopulation auxotrophic for UM; higher = larger share of this subpopulation than in DMSO controls; conditions: 10 µM; 24 h; SM minimal medium; subpopulation (auxotrophy): UM
# Method in brief: as §1
# [10] = system: Saccharomyces cerevisiae BY4741 SeMeCo community; test: z-score of subpopulation abundance vs DMSO median, subpopulation auxotrophic for HL; higher = larger share of this subpopulation than in DMSO controls; conditions: 10 µM; 24 h; SM minimal medium; subpopulation (auxotrophy): HL
# Method in brief: as §1
# [11] = system: Saccharomyces cerevisiae BY4741 SeMeCo community; test: z-score of subpopulation abundance vs DMSO median, subpopulation auxotrophic for HLU; higher = larger share of this subpopulation than in DMSO controls; conditions: 10 µM; 24 h; SM minimal medium; subpopulation (auxotrophy): HLU
# Method in brief: as §1
# [12] = system: Saccharomyces cerevisiae BY4741 SeMeCo community; test: z-score of subpopulation abundance vs DMSO median, subpopulation auxotrophic for HLUM; higher = larger share of this subpopulation than in DMSO controls; conditions: 10 µM; 24 h; SM minimal medium; subpopulation (auxotrophy): HLUM
# Method in brief: as §1
# [13] = system: Saccharomyces cerevisiae BY4741 SeMeCo community; test: z-score of subpopulation abundance vs DMSO median, subpopulation auxotrophic for H; higher = larger share of this subpopulation than in DMSO controls; conditions: 10 µM; 24 h; SM minimal medium; subpopulation (auxotrophy): H
# Method in brief: as §1
# [14] = system: Saccharomyces cerevisiae BY4741 SeMeCo community; test: z-score of subpopulation abundance vs DMSO median, subpopulation auxotrophic for LM; higher = larger share of this subpopulation than in DMSO controls; conditions: 10 µM; 24 h; SM minimal medium; subpopulation (auxotrophy): LM
# Method in brief: as §1
# [15] = system: Saccharomyces cerevisiae BY4741 SeMeCo community; test: z-score of subpopulation abundance vs DMSO median, subpopulation auxotrophic for HUM; higher = larger share of this subpopulation than in DMSO controls; conditions: 10 µM; 24 h; SM minimal medium; subpopulation (auxotrophy): HUM
# Method in brief: as §1
# [16] = system: Saccharomyces cerevisiae BY4741 SeMeCo community; test: z-score of subpopulation abundance vs DMSO median, subpopulation auxotrophic for LUM; higher = larger share of this subpopulation than in DMSO controls; conditions: 10 µM; 24 h; SM minimal medium; subpopulation (auxotrophy): LUM
# Method in brief: as §1
SMILES,mean cell size [1],z-score of prototroph abundance [2],z-score of subpopulation abundance [3],z-score of subpopulation abundance [4],z-score of subpopulation abundance [5],z-score of subpopulation abundance [6],z-score of subpopulation abundance [7],z-score of subpopulation abundance [8],z-score of subpopulation abundance [9],z-score of subpopulation abundance [10],z-score of subpopulation abundance [11],z-score of subpopulation abundance [12],z-score of subpopulation abundance [13],z-score of subpopulation abundance [14],z-score of subpopulation abundance [15],z-score of subpopulation abundance [16]
CN1CCC(=C2c3ccccc3C=Cc3ccccc32)CC1 [Cyproheptadine hydrochloride],12.61 ± 0.097,0.23,-0.18,0.25,0.43,0.02,-0.58,-0.56,-0.25,-0.02,-0.31,-0.08,,,,
COc1cc(NS(=O)(=O)c2ccc(N)cc2)ncn1 [Sulfamonomethoxine],12.3 ± 0.041,0,-0.64,0,1.19,1.01,-1.46,0.5,0.65,-0.82,0.33,,-0.96,-0.55,0.06,0.5
Nc1ccc(S(=O)(=O)NC(=O)c2ccccc2)cc1 [Sulfabenzamide],,0.8,-0.05,-0.13,-0.51,-0.03,-0.23,,-1.04,-0.91,0.61,0.15,-0.19,-0.72,,-0.19
NC(=O)C(c1ccccc1)(c1ccccc1)[C@@H]1CCN(CCc2ccc3c(c2)CCO3)C1 [Darifenacin HBr],12.4 ± 0.39,0.34,0.85,-0.21,0.01,-0.1,-0.73,-0.14,0.53,-0.56,-0.45,-0.5,-1.43,,0.05,
O=C(O)C[C@H](O)C[C@H](O)/C=C/c1c(C2CC2)nc2ccccc2c1-c1ccc(F)cc1 [Pitavastatin Calcium],12 ± 0.2,-2.8,1,0.86,0.68,1.45,4.05,2.66,1.84,1.83,1.38,1.55,1.86,-0.2,,1.38
CCCNCC(O)COc1ccccc1C(=O)CCc1ccccc1 (stereo unspecified) [Propafenone HCl],12.36 ± 0.1,0.15,-0.38,-0.54,0.55,-0.32,-0.15,0.58,,-0.37,-0.61,0.05,-0.52,,-0.3,0.61
CN[C@@H]1[C@@H](O)[C@@H](O[C@@H]2[C@@H](O)[C@H](O[C@H]3O[C@H](CN)[C@@H](O)[C@H](O)[C@H]3O)[C@@H](N)C[C@H]2NC(=O)[C@@H](O)CN)OC[C@]1(C)O [Isepamicin Sulphate],,-0.32,0,-1.49,,-0.44,-0.49,,1.19,-1.07,-0.42,,-0.38,-0.22,0.82,0.03
COc1cccc2c1C(=O)c1c(O)c3c(c(O)c1C2=O)C[C@@](O)(C(=O)CO)C[C@@H]3O[C@H]1C[C@H](N)[C@H](O[C@@H]2CCCCO2)[C@H](C)O1 [Pirarubicin],12.3 ± 0.17,2.14,-12,0.11,,4.15,-5.17,,,0.37,2.71,1.36,,,-1.83,-0.26

# Reference: the supplement of paper PMC8975748
